Screening results (PubChem BioAssay)
Cardio protect: cardioprotection against H2O2-induced cell death, primary screen, uHTS, H9c2 cells, ATPLite luminescence; H9c2 cardiomyocytes, H2O2 injury protection, 2 h; protection from H2O2 cell death, % at 20 µM; 360,000 tested, 0.63% active;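 active = compounds giving at least 50% protection of heart cells from peroxide-induced death in the single-dose screen, raw or plate-pattern-corrected value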;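 also: 0% = DMSO wells with peroxide and 100% = DMSO wells without peroxide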
PLCb3 inh: human PLC-beta3 inhibitors, primary screen, biochemical, fluorescence. 1-phosphatidylinositol 4,5-bisphosphate phosphodiesterase beta-3 (Homo sapiens), Q01970. Purified PLC-beta3, fluorogenic substrate. inhibition, % at 12.2 µM. 370,000 tested, 0.18% active. AID 720704, 2013; in the data active = inhibition above about 11%;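 also: 0% = median of compound wells on plate and 100% = full blocker control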
FAS TE block: FAS thioesterase domain inhibitors, primary screen, biochemical, fluorescence intensity, uHTS; recombinant FAS-TE, OMFH fluorogenic substrate, fluorescence endpoint; 360,000 tested, 0.67% active; inhibition, % at 15 µM; Fatty acid synthase (Homo sapiens), P49327;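 active = compounds whose normalised, plate-corrected inhibition of enzyme fluorescence in the single-dose primary screen is 50% or more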;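 also: 0% = DMSO with enzyme and 100% = substrate without enzyme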
Target sequence (P49327 whole entry, looked up, the tested form may be a part): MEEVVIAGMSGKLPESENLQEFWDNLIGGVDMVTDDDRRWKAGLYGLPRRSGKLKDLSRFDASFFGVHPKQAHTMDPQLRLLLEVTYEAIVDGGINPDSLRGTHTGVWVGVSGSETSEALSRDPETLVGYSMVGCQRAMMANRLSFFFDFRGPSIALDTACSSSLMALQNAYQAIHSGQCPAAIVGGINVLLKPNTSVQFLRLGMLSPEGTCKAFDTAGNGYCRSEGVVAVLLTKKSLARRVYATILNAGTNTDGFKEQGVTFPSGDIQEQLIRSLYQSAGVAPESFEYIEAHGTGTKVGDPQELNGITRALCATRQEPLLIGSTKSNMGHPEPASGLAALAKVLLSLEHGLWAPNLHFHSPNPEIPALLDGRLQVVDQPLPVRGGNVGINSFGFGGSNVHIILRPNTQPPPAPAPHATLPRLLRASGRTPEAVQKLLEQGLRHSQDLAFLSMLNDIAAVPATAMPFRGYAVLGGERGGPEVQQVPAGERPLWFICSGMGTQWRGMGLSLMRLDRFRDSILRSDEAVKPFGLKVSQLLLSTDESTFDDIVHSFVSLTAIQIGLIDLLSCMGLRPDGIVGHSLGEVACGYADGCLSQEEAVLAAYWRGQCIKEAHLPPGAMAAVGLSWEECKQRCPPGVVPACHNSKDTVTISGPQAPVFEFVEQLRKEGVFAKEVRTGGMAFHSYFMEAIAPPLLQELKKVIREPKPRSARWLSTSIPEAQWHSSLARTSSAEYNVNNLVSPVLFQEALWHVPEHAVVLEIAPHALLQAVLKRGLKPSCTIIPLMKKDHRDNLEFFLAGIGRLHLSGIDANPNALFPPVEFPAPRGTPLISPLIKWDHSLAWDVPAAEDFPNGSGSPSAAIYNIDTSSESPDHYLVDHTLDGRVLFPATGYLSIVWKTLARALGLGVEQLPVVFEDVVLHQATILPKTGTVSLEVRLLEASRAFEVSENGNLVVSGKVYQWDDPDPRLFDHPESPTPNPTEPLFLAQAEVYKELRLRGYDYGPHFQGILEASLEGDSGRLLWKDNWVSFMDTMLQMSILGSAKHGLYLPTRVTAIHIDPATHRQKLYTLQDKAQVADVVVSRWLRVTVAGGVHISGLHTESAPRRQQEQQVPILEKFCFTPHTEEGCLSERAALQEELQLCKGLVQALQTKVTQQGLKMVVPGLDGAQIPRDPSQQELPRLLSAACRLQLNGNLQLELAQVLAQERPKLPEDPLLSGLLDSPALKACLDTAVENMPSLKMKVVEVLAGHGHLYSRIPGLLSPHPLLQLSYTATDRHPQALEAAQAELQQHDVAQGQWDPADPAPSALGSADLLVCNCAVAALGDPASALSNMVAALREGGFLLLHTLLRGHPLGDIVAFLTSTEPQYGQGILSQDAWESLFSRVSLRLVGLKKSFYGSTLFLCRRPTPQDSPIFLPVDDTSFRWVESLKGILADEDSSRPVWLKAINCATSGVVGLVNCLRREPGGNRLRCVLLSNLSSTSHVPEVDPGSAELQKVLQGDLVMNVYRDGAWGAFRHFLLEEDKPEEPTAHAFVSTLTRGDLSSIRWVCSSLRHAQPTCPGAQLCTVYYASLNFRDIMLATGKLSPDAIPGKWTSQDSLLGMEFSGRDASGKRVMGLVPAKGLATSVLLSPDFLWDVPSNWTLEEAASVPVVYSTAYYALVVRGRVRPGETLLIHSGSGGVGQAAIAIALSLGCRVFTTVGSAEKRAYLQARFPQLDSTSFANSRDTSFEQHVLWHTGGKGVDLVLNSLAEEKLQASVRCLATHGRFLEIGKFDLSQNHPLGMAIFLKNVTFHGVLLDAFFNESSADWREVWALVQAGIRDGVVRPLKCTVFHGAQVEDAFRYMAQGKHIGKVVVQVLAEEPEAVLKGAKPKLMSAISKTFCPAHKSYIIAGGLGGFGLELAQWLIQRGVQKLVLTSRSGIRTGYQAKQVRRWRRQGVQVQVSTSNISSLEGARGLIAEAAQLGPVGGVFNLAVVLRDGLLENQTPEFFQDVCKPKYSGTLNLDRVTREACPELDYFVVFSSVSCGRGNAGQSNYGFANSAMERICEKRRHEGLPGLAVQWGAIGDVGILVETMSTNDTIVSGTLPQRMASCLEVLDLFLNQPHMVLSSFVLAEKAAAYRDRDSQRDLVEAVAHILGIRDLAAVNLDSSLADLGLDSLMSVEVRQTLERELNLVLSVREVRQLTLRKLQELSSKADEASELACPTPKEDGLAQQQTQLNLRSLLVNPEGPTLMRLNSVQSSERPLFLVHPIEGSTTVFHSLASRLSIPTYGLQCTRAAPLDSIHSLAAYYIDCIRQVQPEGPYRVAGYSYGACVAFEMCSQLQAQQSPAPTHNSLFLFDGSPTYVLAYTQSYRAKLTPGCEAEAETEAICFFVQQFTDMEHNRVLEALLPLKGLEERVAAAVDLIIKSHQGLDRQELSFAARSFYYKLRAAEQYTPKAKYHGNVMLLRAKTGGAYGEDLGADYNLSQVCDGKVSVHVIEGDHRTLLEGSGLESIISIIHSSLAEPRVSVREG
PLCg1 inh: PLC-gamma1 enzyme inhibitors, primary screen, biochemical, fluorescence, purified enzyme; inhibition, % at 12.2 µM; fluorogenic substrate; 370,000 tested, 0.84% active; in the data active = inhibition above about 9.5%
FAS-TE inh conf: FAS thioesterase domain inhibitors, confirmation, biochemical, fluorescence intensity, single concentration | shares compounds with FAS TE block | inhibition, % at 15 µM | 2,300 tested, 45% active | recombinant FAS-TE, OMFH fluorogenic substrate;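 active = compounds inhibiting the enzyme by at least 50% at 15 µM in any one of the replicates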;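 also: 0% = enzyme with DMSO only and 100% = wells lacking enzyme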
* hit, by the source's call; i = inactive; x = no result given. Most compounds without a hit are left out; they make up all but 2.2% or so of the library.

SMILES | Cardio protect | PLCb3 inh | FAS TE block | PLCg1 inh | FAS-TE inh conf
COC(=O)[C@]12C[C@H](CC(=O)NCc3cccc(C(F)(F)F)c3)C(=O)N(Cc3ccco3)C1=C[C@H](C(C)C)O[C@@H]2C1CC1 | x | 5.5 | x | 2.3 | x
O=C(Cn1cc([N+](=O)[O-])ccc1=O)NCC1COc2ccccc2O1 (stereo unspecified) | 5.2 | -4.8 | 52.2* | 2.4 | 54.6*
O=C(c1ccc(Cl)cc1)c1ccc(Oc2cc(NN3CCCCC3)c([N+](=O)[O-])cc2[N+](=O)[O-])cc1 | -1.0 | 2.9 | 26.6 | 0.3 | x
Cn1c2ccccc2c2nnc(SCc3ccc4nonc4c3)nc21 | 6.4 | 2.0 | 58.3* | 2.1 | 23.1
CCn1cnc2c1c(=O)[nH]c(=O)n2Cc1ccccc1 | -2.9 | x | -1.0 | x | x
Cc1cccc(-c2cccc3c4c([nH]c23)[C@@H]2C[C@H](N(C)C(=O)c3ccco3)[C@H]([C@H](C)O)C(=O)N2CC4)c1 | x | -56.4 | x | -36.0 | x
COC(=O)C1CCN(C(=O)C2CC(=O)N(c3ccc(OC)cc3)C2c2ccc(OC)cc2)CC1 (stereo unspecified) | x | -3.7 | x | -0.8 | x
O=C(CSc1nc2ccccc2c(=O)n1-c1ccc(Cl)cc1)N/N=C/C=C/c1ccccc1[N+](=O)[O-] | -6.0 | -1.7 | 79.8* | 1.7 | 16.6
O=C(Nc1ccc(Cl)cc1)N1CCCN(c2ccc(C(F)(F)F)cc2[N+](=O)[O-])CC1 | -7.2 | -0.7 | 54.5* | 1.6 | 20.9
CC[C@]12c3[nH]c4cc(-c5ccco5)ccc4c3CCN1C(=O)[C@@H](CC(=O)NCCCN(C)C)C[C@@H]2C(=O)N1CCN(C(=O)C2CC2)CC1 | 4.8 | -170.1 | -3.6 | -130.2 | x
COc1ccc(Nc2cc(C(=O)N3CCc4ccccc4C3)c3ccccc3n2)c(OC)c1 | -8.1 | -31.7 | 61.3* | -28.5 | 28.3
O=C(Cn1cc([N+](=O)[O-])cn1)N1CCc2ccccc2C1 | -5.9 | -5.3 | 55.7* | 0.0 | 57.7*
Brc1ccccc1OCCCN1CCCCCC1 | 1.7 | 1.5 | -10.8 | 0.2 | x
Cc1nc(N2CCOCC2)nc(Oc2ccccc2)c1[N+](=O)[O-] | -5.4 | 1.1 | 51.6* | 2.5 | 42.8
COC(=O)C[C@@H]1CC[C@@H]2[C@@H](COc3ccc(NC(=O)Nc4ccccc4)cc3C(=O)N2C)O1 | x | 0.8 | x | -0.7 | x
O=C(CN1CCN(C(=O)CCC(=O)N2CCC(c3ccccc3)=N2)CC1)Nc1ccc(F)cc1 | -1.6 | -8.1 | 0.4 | -2.5 | x
CCOC(=O)c1cc2c(=O)n3cccc(C)c3nc2n(CCCOC)c1=NC(=O)c1cccnc1 | 101.4* | -388.9 | 53.8* | -331.1 | 11.7
Cc1cccc(OCCCC(=O)NNC(=O)c2cccc(N(C)C)c2)c1 | 2.6 | -48.3 | -2.4 | -38.9 | x
CC1(c2ccccc2)CC(C)(C)N2C(=O)/C(=C3\SC(=S)NC3=O)c3cccc1c32 (stereo unspecified) | -17.5 | 4.0 | 77.5* | 2.3 | 9.7
CCn1c(SCc2ccccc2F)nnc1-c1ccncc1 | -0.7 | -3.7 | -7.0 | 0.8 | x
COC(=O)C1=C(C(=O)OC)[C@]2([C@H]3CCCCN[C@@H](Cc4ccccc4)C(=O)N3Cc3ccccc3)C=C[C@H]1O2 | -3.4 | 0.3 | 75.0* | 0.7 | 11.2
O=C(CN1CCc2onc(-c3ccc(-n4cc(-c5ccccc5)nn4)cc3)c2C1=O)N1CCOCC1 | x | 1.3 | x | -1.8 | x
O=C(c1ccc(Cl)cc1)C1C2C(=O)N(c3ccccc3)C(=O)C2C2CCCN21 (stereo unspecified) | 11.7 | 2.9 | -8.5 | 2.3 | x
COc1ccc(/C=C(/NC(=O)c2ccc([N+](=O)[O-])cc2)C(=O)NC(C)(C)C)cc1 | -3.0 | 2.8 | 70.4* | 0.0 | 54.8*
CCOC(=O)C(NC(=O)c1ccccc1)(Nc1cccc(C)n1)C(F)(F)F (stereo unspecified) | 11.9 | 0.9 | 3.7 | 2.1 | x
Cc1ccc(OCCNC(=O)CNC(=O)c2ccc(Cl)c([N+](=O)[O-])c2)cc1 | -5.7 | -4.0 | 62.2* | 1.3 | 53.6*
